Screening results (PubChem)
A549 viability: Nrf2 qHTS screen for inhibitors: counterscreen for cytotoxicity; 0.16% of 390,000 active; A549 ARE-Fluc cells, CellTiter-Fluor viability, 18-24 h; AID 504648, 2011; Potency, µM (highest dose often 46 µM), without a hit: at the top dose activity change, negative = cytotoxicity, most hits filed as inhibitors; also: % is scaled to controls: 0 for no effect and ±100 for the full control effect
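Cytotoxicity counterscreen: CellTiter-Fluor fluorescence was measured in A549 ARE_Fluc cells after 18-24 h of compound exposure in a concentration series. The subsequent BugLite luminescent read reports ARE-luciferase activity.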
TrxR1 substrate: qHTS Assay for Substrates of Mammalian Selenoprotein Thioredoxin Reductase 1 (TrxR1): qHTS. Potency, µM (top dose mostly 114 µM), for the others: at the highest dose activity change, negative = substrate turnover. purified TrxR1 substrate turnover, NADPH consumption readout. Thioredoxin reductase 1, cytoplasmic (Rattus norvegicus), O89049. AID 588456, 2011. 0.01% of 390,000 active; also: % is scaled to controls: 0 for no effect and ±100 for the full control effect; nearly all actives have a fitted effect of over 50% in size
Target sequence (O89049 whole entry, looked up): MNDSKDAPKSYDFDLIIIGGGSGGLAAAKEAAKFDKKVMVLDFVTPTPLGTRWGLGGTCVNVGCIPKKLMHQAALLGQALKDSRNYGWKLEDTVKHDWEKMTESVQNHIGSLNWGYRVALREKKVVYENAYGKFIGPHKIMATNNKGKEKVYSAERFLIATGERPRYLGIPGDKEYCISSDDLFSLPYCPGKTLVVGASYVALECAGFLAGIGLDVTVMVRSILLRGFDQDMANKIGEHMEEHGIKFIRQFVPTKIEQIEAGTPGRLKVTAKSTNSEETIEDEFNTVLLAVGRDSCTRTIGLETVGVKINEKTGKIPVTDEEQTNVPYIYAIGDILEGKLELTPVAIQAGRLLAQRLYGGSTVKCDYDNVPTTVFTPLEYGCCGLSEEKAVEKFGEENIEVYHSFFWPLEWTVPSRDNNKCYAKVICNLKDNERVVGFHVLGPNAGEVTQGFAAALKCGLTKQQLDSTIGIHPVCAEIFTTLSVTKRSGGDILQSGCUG
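Rat TrxR1, dispensed at 90 nM, was prereduced with 400 uM NADPH (final) for 5 min at ~22 deg C, then incubated with compound 15 min before 400 uM selenite. A first-read NADPH fluorescence drop versus no-compound background flagged substrates.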
Nrf2 block: Nrf2 qHTS screen for inhibitors; A549 ARE-Fluc reporter, luciferase luminescence, 18-24 h; Potency, µM (doses to about 46 µM), for inactives: at the top dose activity change, negative = inhibition, hits mostly inhibitors; 2.1% of 360,000 active; AID 504444, 2011; also: % is scaled to controls: 0 for no effect and ±100 for the full control effect; nearly all actives have a fitted effect of over 60% in size
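Cells were seeded and rested 2 h, then exposed to compounds for 18-24 h. CellTiter-Fluor was read first as a viability measure. BugLite was added 15 min before the final luminescent read of ARE-luciferase activity in A549 cells.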
TrxR1 inh: qHTS Assay for Inhibitors of Mammalian Selenoprotein Thioredoxin Reductase 1 (TrxR1): qHTS; Potency, µM (series often up to 114 µM), without a hit: at the highest dose activity change, negative = inhibition, most hits filed as inhibitors; 1% of 390,000 active; Thioredoxin reductase 1, cytoplasmic (Rattus norvegicus), O89049; recombinant rTrxR1, NADPH fluorescence consumption, selenite substrate; also: % is scaled to controls: 0 for no effect and ±100 for the full control effect; nearly all actives have a fitted effect of over 65% in size
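Rat TrxR1 (90 nM in the dispensed reagent) was pre-reduced with 400 uM NADPH for 5 min at room temperature, then incubated with compound for 15 min. After 400 uM selenite was added, NADPH fluorescence (Ex 340/Em 450 nm) was followed for 8 min.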
Mito fusion yeast: qHTS Assay for Small Molecule Inhibitors of Mitochondrial Division or Activators of Mitochondrial Fusion. AID 485298, 2010. S. cerevisiae fusion-defective mutant growth rescue, CellTiterGlo 48 h. Potency, µM (top dose mostly 46.1 µM), inactives show top-dose growth rescue (activation), most hits filed as activators. 0.23% of 320,000 active; also: % of control where 0% means no effect; nearly all actives have a fitted effect of over 45% in size
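Growth-rescue viability read-out: after 48 h at the non-permissive 37C in glycerol/ethanol YPEG, yeast mitochondrial fusion mutants are measured by CellTiterGlo luminescence; compounds (23 nl pinned per well) restoring growth score as division inhibitors or fusion activators.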
IDH1 R132H inh: qHTS for Inhibitors of mutant isocitrate dehydrogenase 1 (IDH1): qHTS | Isocitrate dehydrogenase [NADP] cytoplasmic (Homo sapiens), O75874 | Potency, µM (series often up to 76.6 µM), for inactives: top-dose activity change, negative = inhibition, most hits filed as inhibitors | IDH1-R132H enzyme, NADPH consumption, diaphorase/resazurin fluorescence | 0.093% of 390,000 active | AID 602179, 2012; also: % is scaled to controls: 0 for no effect and ±100 for the full control effect; nearly all actives have a fitted effect of over 65% in size
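IDH1-R132H (0.5 ug/mL dispensed) in pH 7.5 Tris buffer was preincubated 30 min with compound, then given a substrate mix of 0.016 mM NADPH and 2 mM alpha-KG for 80 min at room temperature; remaining NADPH was read by diaphorase/resazurin fluorescence.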
The depositor's hits bear a star; ? = inconclusive; . = no result shown; ! = a repeat was not active; [ ] = remark or other dose. The list is not random: actives were taken first. Their share in the collection is about 3.1%. Calls follow the shape of the dose curve; as a rule, active = well fitted curve in the direction sought with a large enough effect; inconclusive = small, poorly fitted or top-dose-only effect, or another doubt; inactive = no such curve, though single readings can be large; an effect the other way counts as inactive or inconclusive. Potency is read from the fitted curve at half-maximal effect.

SMILES | A549 viability | TrxR1 substrate | Nrf2 block | TrxR1 inh | Mito fusion yeast | IDH1 R132H inh
Cn1ncc(S(=O)(=O)Cc2ccccc2)c(Cl)c1=O | 1% | 10%[57.1 µM] | 10% | 1.1µM* | -3% | 16%
CN(C)/N=C/c1ccc(Sc2ccc([N+](=O)[O-])cc2[N+](=O)[O-])o1 | -9% | -5% | -8% | 50µM* | ? | 12%
Brc1ccc(C2=Nn3c(nnc3-c3n[nH]c4c3CCC4)SC2)cc1 | -30% | -11% | ? | -11% | 16µM* | ?
Cc1nc2ccc(NC(=O)c3ccccc3)cc2s1 | 9% | 0% | ? | 11% | -3% | 7%
Clc1ccccc1CSc1nncn1NC/C=C/c1ccccc1 | 0% | -8% | -10% | -9% | 22µM* | 3%
O=C1CC(c2ccccc2)CC2=C1C1(CCCCC1)N=C(Nc1nc3ccccc3o1)N2 (centres undefined) | 0% | . | 10% | . | . | .
Cc1oc(-c2ccccc2F)nc1CS(=O)(=O)CC(=O)NC(C)CCc1ccccc1 (centres undefined) | 0% | -4% | ? | -12% | 11µM* | -10%
CN(C(=O)c1ccc(NC(=O)Cc2ccc(NC(=O)C3CCCN(C(=O)CCc4ccccc4)C3)cc2)cc1)C1CCCC1 (centres undefined) | -6% | 1% | 23µM* | 14% | . | -6%[38.3 µM]
COc1ccc(CNC(=O)Cn2nc(C)c3nn(-c4ccc(Cl)cc4)c(C)c3c2=O)cc1 | 4% | 2%[57.1 µM] | . | 22%[57.1 µM] | . | -8%
O=C(NC1CCCCCC1)c1c2c(nc3ccccc13)CCN(Cc1ccccc1)C2 | -15% | -5% | ? | -5% | 0% | 6%
Cc1ccc(NS(=O)(=O)c2ccc(Cl)cc2)cc1C | 14% | . | -20% | . | . | .
CCN1CCN(Cc2ccc(NC(=O)c3ccc(C)c(NC(=O)c4nccn4C)c3)cc2C(F)(F)F)CC1 | 4% | -1% | -8% | 9% | -4% | 12%
CCN(CC)S(=O)(=O)c1cccc(NC(=O)C2CC(=O)N(c3ccc4c(c3)OCCO4)C2)c1 (centres undefined) | -14% | -1%[57.1 µM] | 23µM* | 0%[57.1 µM] | -1% | 3%
COc1cc(C2Nc3ccccc3C(=O)N2Cc2ccco2)cc(OC)c1OC (centres undefined) | -1% | 143% | -4% | ? | . | .
Cc1cccc(-n2ncc3c2CCCC3NC(=O)CCc2ccncc2)c1C (centres undefined) | -7% | 4% | 5.8µM* | 21% | -8% | -8%
CCOC(=O)CCC(=O)Nc1ncnc2c1C(c1ccccc1)c1c(ccc3ccccc13)O2 (centres undefined) | ? | 17%[57.1 µM] | 6.5µM*! | 55% | . | .
CC(C)Oc1ccc(CN=C(N)N=C(N)N)cc1Cl | -17% | 4%[57.1 µM] | 15µM* | 3%[57.1 µM] | -5% | 8%
O=S(=O)(NCc1ccc2c(c1)OCO2)c1ccc2c(c1)oc1ccccc12 | -15% | -5% | 21µM* | -18% | 19% | 9%
CCCNc1nc(Nc2ccc([N+](=O)[O-])cc2)nc(N2CCOCC2)n1 | . | -3% | . | 37%[0.0914 µM] | . | .
CCOC(=O)c1c(NC(=O)c2nc(S(C)(=O)=O)ncc2Cl)sc(C(C)=O)c1C | -19% | 4% | 18% | 1.4µM* | . | -6%
Cc1cc(Oc2ccc(C#N)cc2)nc(NCc2ccccc2)n1 | -7% | -2% | 16µM* | -2% | 12% | 10%
O=C(c1ccccc1)N1CCCCC(Cl)C1=O (centres undefined) | -1% | 0% | -5% | 35% | -6% | -8%
CCCCn1cnc2c(SCc3ccc(Br)cc3)nc(N)nc21 | -19% | 7%[57.1 µM] | 18µM* | -2%[2.29 µM] | . | 4%
CC(=O)Nc1ccc(C(=O)N/N=C/c2cc(Br)cc(Br)c2O)cc1 | -12% | 8%[11.4 µM] | 15µM* | 17%[11.4 µM] | -5% | -2%
